# Inconclusive results are not listed. Activity calls are given as the source filed them. How the source made its calls: active means hit-call score of the fitted dose curve at least 0.9, where 1 is the maximum; inconclusive means response in the unintended direction; inactive means score below 0.9.
# Assay: CLD_ACTIN_24hr: CellzDirect (CLD) Gene Expression Assay for Baseline Control (Actin) at 24 hours (AID 2283670)
# Method: CLD_24hr is a cell-based, multiplexed-readout assay that uses hepatocyte, a human liver primary cell, with measurements taken at 24 hours after chemical dosing in a 96-well plate.CLD_ACTIN_24hr is one of 16 assay component(s) measured or calculated from the CLD_24hr assay. It is designed to make measurements of mRNA induction, a form of inducible reporter, as detected with chemiluminescence signals by Quantitative Nuclease Protection Assay (qNPA) technology.Data from the assay component CLD_ACTIN_24hr was analyzed at the endpoint, CLD_ACTIN_24hr, in the positive analysis fitting direction relative to DMSO as the negative control and baseline of activity. Using a type of inducible reporter, gain-of-signal activity can be used to understand changes in the reporter gene as they relate to the gene ACTA1. Furthermore, this assay endpoint can be referred to as a secondary readout, because this assay has produced multiple assay endpoints where this one serves a background control function. To generalize the intended target to other relatable targets, this assay endpoint is annotated to the background measurement intended target family, where subfamily is baseline control.
# Human hepatocyte cultures were treated daily for two consecutive days with fresh dosing solutions containing appropriate concentrations of the 320 ToxCast chemicals (chemical identities were blinded to CellzDirect and other ToxCast collaborators), vehicle control (0.2% DMSO), and positive control inducers as summarized in Table 1. Due to the large number of treatment groups and chemicals examined, the ToxCast chemicals were divided into two groups (spanning two independent cultures of hepatocytes from separate donor preparations (Hu778: ToxCast plates 1 and 2; Hu776: ToxCast plates 3 and 4). Each preparation of human hepatocyte cultures was treated with respective vehicle control, medium only control, set of six positive controls/reference chemicals for the five hepatic receptor pathways, and a subset of eight of the ToxCast chemicals (indoxacarb, pyrithiobac-sodium, norflurazon, cyhalofop-butyl, methomyl, thiram, acetochlor, and propiconazole). These replicate data, coupled with internal replicates designed within the blinded ToxCast chemical library, provided additional data to evaluate interindividual differences between hepatocyte preparations and their potential impact on chemical profiles.Cell morphology and integrity were evaluated using phase-contrast microscopy as an indicator of hepatocyte cell health (Tyson & Green, 1987). Cultures for each treatment group (i.e., media, vehicle [0.2% DMSO], positive control inducers [multiple concentrations], and the ToxCast chemicals [multiple concentrations]) were observed and cell morphology was assessed relative to vehicle control cultures at each harvest time point (0, 6, 24, or 48 h). […] Images were evaluated at the conclusion of the study to assess changes in cell integrity and account for the effects of chemical exposure on uncharacteristic changes in concentration-dependent gene expression profiles. The results from these determinations of apparent cytotoxicity were annotated (yes/no) alongside the corresponding qNPA data for reference.At the conclusion of each treatment period, hepatocyte cultures (96-well) were washed with 1 volume of HBSS, lysed by addition of 25 ul ArrayPlate lysis buffer (HTG, Tucson, AZ), and 70 ul/well of Denaturation Oil, denatured by incubation at 95C for 10 min, and frozen at approximately -70C until analysis by nuclease protection assay (qNPA) (Roberts et al., 2007). For qNPA analysis, cell lysates were thawed at 50C for approximately 30 min, qNPA probes were added, and samples were incubated at 95C for 10 min to begin the detection process by denaturing the target RNA, dissociating the duplexes and secondary structure hybridization. At the conclusion of the hybridization period, S1 nuclease reagent was added to each sample to digest all nonprotected nucleotides at 50C for 60-90 min. […]
row,SMILES,outcome
1,CC1(C)CON(Cc2ccccc2Cl)C1=O,inactive
2,O=P(O)(O)CCCl,inactive
3,O=C1C2CC=CCC2C(=O)N1SC(Cl)(Cl)Cl (stereo not drawn),inactive
4,N#CN=C1SCCN1Cc1ccc(Cl)nc1,inactive
5,CO/N=C(/C1=NOCCO1)c1ccccc1Oc1ncnc(Oc2ccccc2Cl)c1F,inactive
6,Clc1nc(Cl)nc(Nc2ccccc2Cl)n1,inactive
7,CC(C)C1(C)N=C(c2ncccc2C(=O)O)NC1=O (stereo not drawn),inactive
8,CC(C)N1C(=O)c2ccccc2NS1(=O)=O,inactive
9,Nc1c(Cl)c(F)nc(OCC(=O)O)c1Cl,inactive
10,Cn1c(-c2ccccc2)cc(-c2ccccc2)[n+]1C,inactive
11,CS(=O)(=O)c1ccc(C(=O)C2C(=O)CCCC2=O)c([N+](=O)[O-])c1,inactive
12,COCc1cnc(C2=NC(C)(C(C)C)C(=O)N2)c(C(=O)O)c1 (stereo not drawn),inactive
13,CCOc1nc(C(Cl)(Cl)Cl)ns1,inactive
14,CCCN(CC)CC1COC2(CCC(C(C)(C)C)CC2)O1 (stereo not drawn),inactive
15,CCSC(=O)N1CCCCCC1,inactive
16,COP(=O)(OC)O/C(C)=C/C(=O)N(C)C,inactive
17,Clc1cccc(C(Cl)(Cl)Cl)n1,inactive
18,COc1ccc(-c2ccccc2)cc1NNC(=O)OC(C)C,inactive
19,CCCCC(O)(Cn1cncn1)c1ccc(Cl)cc1Cl (stereo not drawn),inactive
20,Cc1cnc(C2=NC(C)(C(C)C)C(=O)N2)c(C(=O)O)c1 (stereo not drawn),inactive
21,CSC(=O)c1c(C(F)F)nc(C(F)(F)F)c(C(=O)SC)c1CC(C)C,inactive
22,O=C(O)c1c(Cl)ccc2cc(Cl)cnc12,inactive
23,Cc1c(COC(=O)[C@@H]2[C@H](/C=C(\Cl)C(F)(F)F)C2(C)C)cccc1-c1ccccc1,inactive

# Source: PubChem BioAssay (EPA / NIEHS)
